PubChem BioAssay (NCI)
The panel holds about 79,000 compounds, 15% with a hit somewhere; the sample as a whole holds those more often. A number with no mark means an inactive call. Active and inactive are the calls of the source. Cut-off read from the data, not from the text of the source: active = growth inhibition above about 70%; inactive = the rest.

Key:
[1] = NCI Yeast Anticancer Drug Screen. Data for the rad52 strain (AID 147);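 note: 0% = growth of vehicle-treated control cultures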; conditions: S. cerevisiae rad52 mutant growth inhibition, stronger effect = higher value
Outline: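 Yeast strain carrying a DNA damage repair alteration was exposed to test compounds. Growth inhibition was measured relative to vehicle-treated controls.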

[2] = NCI Yeast Anticancer Drug Screen. Data for the wt1 strain (AID 149);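 note: 0% = growth of vehicle-treated wt1 cultures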; conditions: S. cerevisiae wt1 strain (SPY 50644) growth inhibition, stronger effect = higher value
Outline: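 Growth inhibition read against vehicle controls after compound exposure of the wt1 yeast strain.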

[3] = NCI Yeast Anticancer Drug Screen. Data for the rad50EPP+ strain (AID 151);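 note: 0% = growth of vehicle-treated control cultures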; conditions: S. cerevisiae rad50 mutant strain, stronger effect = higher value
Outline: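 Yeast strain carrying rad50 alteration (rad50EPP+) exposed to compounds; growth inhibition measured relative to vehicle-treated controls.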

[4] = NCI Yeast Anticancer Drug Screen. Data for the rad50 strain (AID 155);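 note: 0% = growth of vehicle-only cultures of the same strain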; conditions: S. cerevisiae rad50 strain growth inhibition, stronger effect = higher value
Outline: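 Readout: growth inhibition relative to vehicle-treated cultures. Compound exposure was carried out in a genetically defined yeast strain deficient in DNA damage repair.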

[5] = NCI Yeast Anticancer Drug Screen. Data for the mec2-1 strain (AID 157); conditions: S. cerevisiae mec2-1 strain, stronger effect = higher value
Outline: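 mec2-1 yeast strain, carrying an alteration in DNA damage repair or cell cycle control, was exposed to compounds; growth inhibition was measured relative to vehicle-treated controls.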

[6] = NCI Yeast Anticancer Drug Screen. Data for the rad14 strain (AID 159);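 note: 0% = growth of vehicle-treated control cultures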; conditions: S. cerevisiae rad14 strain growth inhibition, stronger effect = higher value
Outline: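 Growth inhibition vs vehicle controls; genetically altered yeast strain (DNA damage repair defect) treated with test compounds.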

[7] = NCI Yeast Anticancer Drug Screen. Data for the sgs1 mgt1 strain (AID 161);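 note: 0% = growth of cultures given vehicle only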; conditions: S. cerevisiae sgs1 mgt1 strain, stronger effect = higher value
Outline: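 Yeast cells carrying a defined DNA-repair defect were exposed to test compounds. Growth inhibition was measured relative to vehicle-treated controls.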

[8] = NCI Yeast Anticancer Drug Screen. Data for the CLN2oe strain (AID 163);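 note: 0% = growth of vehicle-only control cultures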; conditions: S. cerevisiae CLN2oe strain, stronger effect = higher value
Outline: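 Yeast cells carrying a defined cell-cycle control alteration were exposed to test compounds. Growth inhibition was scored against vehicle-treated control cultures.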

[9] = NCI Yeast Anticancer Drug Screen. Data for the cln2 rad14 strain (AID 165);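 note: 0% = growth equal to vehicle treated cultures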; conditions: S. cerevisiae cln2 rad14 strain, stronger effect = higher value
Outline: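 Yeast carrying cln2 and rad14 alterations (cell cycle control and DNA damage repair) were exposed to compounds. Growth inhibition was measured against vehicle-treated controls.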

[10] = NCI Yeast Anticancer Drug Screen. Data for the bub3 strain (AID 167); conditions: S. cerevisiae bub3 mutant strain, stronger effect = higher value
Outline: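 Readout: yeast growth inhibition, expressed relative to vehicle-only wells. The test organism is a mutant strain from a panel with lesions in DNA repair or checkpoint genes.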

[11] = NCI Yeast Anticancer Drug Screen. Data for the wt2 strain (AID 169);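 note: 0% = growth of vehicle-treated yeast cultures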; conditions: S. cerevisiae wt2 strain growth inhibition, stronger effect = higher value
Outline: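 Yeast cells were exposed to test compounds, and growth inhibition was measured relative to vehicle-treated controls.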

[12] = NCI Yeast Anticancer Drug Screen. Data for the mlh1 strain (AID 171);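 note: 0% = growth of vehicle-treated control cultures of the same strain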; conditions: S. cerevisiae mlh1 strain growth inhibition, stronger effect = higher value
Outline: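 Yeast carrying a defined genetic alteration in DNA damage repair or cell cycle control were exposed to test compounds. Growth inhibition was measured relative to vehicle-treated controls.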

[13] = NCI Yeast Anticancer Drug Screen. Data for the sgs1 strain (AID 173);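 note: 0% = growth of vehicle-only control cultures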; conditions: S. cerevisiae sgs1 mutant, stronger effect = higher value
Outline: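 Yeast mutant strains carrying defined defects in DNA damage repair or cell cycle control were exposed to test compounds. Growth inhibition was scored against vehicle-treated controls.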

[14] = NCI Yeast Anticancer Drug Screen. Data for the mlh1 rad18 strain (AID 175); conditions: S. cerevisiae mlh1 rad18 strain growth inhibition, stronger effect = higher value
Outline: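 Growth inhibition of the yeast strain was measured after compound exposure and expressed relative to vehicle-treated controls. The strain carries defined defects in DNA damage repair.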

[15] = NCI Yeast Anticancer Drug Screen. Data for the rad18 strain (AID 177); conditions: S. cerevisiae rad18 mutant growth inhibition, stronger effect = higher value
Outline: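 Yeast carrying a defined DNA damage repair alteration were exposed to compounds. Growth inhibition was expressed relative to vehicle-treated controls.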

[16] = at 5.0 µM (retest, dose inferred, filed as 0.5)
[17] = at 50.0 µM (retest, dose inferred, filed as 5.0)

S=c1nc(Cl)cc2[nH]c(Cl)cn12
growth inhibition ([1]; at 1.2 µM): 2% | growth inhibition ([1]; at 3.7 µM): 6% | growth inhibition ([1]; at 11.0 µM): 14% | growth inhibition ([1]; at 33.0 µM): 43% | growth inhibition ([1]; at 100.0 µM): 93% (active) | growth inhibition ([2]; at 1.2 µM): -3% | growth inhibition ([2]; at 3.7 µM): -3% | growth inhibition ([2]; at 11.0 µM): -2% | growth inhibition ([2]; at 33.0 µM): 13% | growth inhibition ([2]; at 100.0 µM): 42% | growth inhibition ([3]; at 1.2 µM): 4% | growth inhibition ([3]; at 3.7 µM): 18% | growth inhibition ([3]; at 11.0 µM): 44% | growth inhibition ([3]; at 33.0 µM): 89% (active) | growth inhibition ([3]; at 100.0 µM): 98% (active) | growth inhibition ([4]; at 1.2 µM): 7% | growth inhibition ([4]; at 3.7 µM): 9% | growth inhibition [4, 16]: -132% | growth inhibition ([4]; at 11.0 µM): 27% | growth inhibition ([4]; at 33.0 µM): 73% (active) | growth inhibition [4, 17]: 75% (active) | growth inhibition ([4]; at 50.0 µM): 78.8% (active) | growth inhibition ([4]; at 100.0 µM): 98% (active) | growth inhibition ([5]; at 1.2 µM): 3% | growth inhibition ([5]; at 3.7 µM): 4% | growth inhibition [5, 16]: -46% | growth inhibition ([5]; at 11.0 µM): 13% | growth inhibition ([5]; at 33.0 µM): 24% | growth inhibition [5, 17]: -8% | growth inhibition ([5]; at 50.0 µM): 82.5% (active) | growth inhibition ([5]; at 100.0 µM): 80% (active) | growth inhibition ([6]; at 1.2 µM): 1% | growth inhibition ([6]; at 3.7 µM): -1% | growth inhibition ([6]; at 11.0 µM): 10% | growth inhibition ([6]; at 33.0 µM): 20% | growth inhibition ([6]; at 100.0 µM): 59% | growth inhibition [7, 16]: -61% | growth inhibition [7, 17]: 3% | growth inhibition ([7]; at 50.0 µM): 47.4% | growth inhibition ([8]; at 1.2 µM): 1% | growth inhibition ([8]; at 3.7 µM): -1% | growth inhibition ([8]; at 11.0 µM): 3% | growth inhibition ([8]; at 33.0 µM): 3% | growth inhibition ([8]; at 100.0 µM): 60% | growth inhibition [9, 16]: -57% | growth inhibition [9, 17]: -39% | growth inhibition ([9]; at 50.0 µM): 76.6% (active) | growth inhibition ([10]; at 1.2 µM): -4% | growth inhibition ([10]; at 3.7 µM): -3% | growth inhibition [10, 16]: -30% | growth inhibition ([10]; at 11.0 µM): 9% | growth inhibition ([10]; at 33.0 µM): 30% | growth inhibition [10, 17]: 44% | growth inhibition ([10]; at 50.0 µM): 78.5% (active) | growth inhibition ([10]; at 100.0 µM): 94% (active) | growth inhibition ([11]; at 1.2 µM): 2% | growth inhibition ([11]; at 3.7 µM): 3% | growth inhibition ([11]; at 11.0 µM): 5% | growth inhibition ([11]; at 33.0 µM): 11% | growth inhibition ([11]; at 100.0 µM): 83% (active) | growth inhibition ([12]; at 1.2 µM): 8% | growth inhibition ([12]; at 3.7 µM): 1% | growth inhibition ([12]; at 11.0 µM): 5% | growth inhibition ([12]; at 33.0 µM): 19% | growth inhibition ([12]; at 100.0 µM): 90% (active) | growth inhibition ([13]; at 1.2 µM): 3% | growth inhibition ([13]; at 3.7 µM): 3% | growth inhibition ([13]; at 11.0 µM): 15% | growth inhibition ([13]; at 33.0 µM): 42% | growth inhibition ([13]; at 100.0 µM): 99% (active) | growth inhibition [14, 16]: -117% | growth inhibition [14, 17]: 10% | growth inhibition ([14]; at 50.0 µM): 96.5% (active) | growth inhibition ([15]; at 1.2 µM): 1% | growth inhibition ([15]; at 3.7 µM): 3% | growth inhibition ([15]; at 11.0 µM): 14% | growth inhibition ([15]; at 33.0 µM): 44% | growth inhibition ([15]; at 100.0 µM): 96% (active)
